According to PubChem BioAssay AID1159580 (chemical genetic matrix, 2015):
“And” between values parts separate entries of the source, which are not always exact repeats. Equal values may be shown once. Out of some 5,500 compounds screened, about 2,000 (36%) were called active. Inconclusive results (about 18%) are left out. Rule as the data show it: active = normalized growth mostly below about 0.91 (no sharp cut-off); inconclusive = no clear call, values can overlap the other calls; inactive = mostly above about 0.92. The list shows a part of the results.

Assay: chemical genetic growth profiling, strain panel (AID 1159580);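 also: tested at 20 µM; growth read once vehicle control cultures reached saturation at 30 °C; 1 = growth at the plate median or of vehicle wells; lower values mean less growth of the strain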
Details: S. cerevisiae deletion strains, growth OD

Measured: normalized growth

O=C(O)CCCCC1SCC2NC(=O)NC21 (stereo not drawn)
inactive: locus YAL013W, strain DEP1, stronger effect = lower value 1.02 | locus YAL021C, strain ccr4, stronger effect = lower value 0.999 | locus YAL026C, strain drs2, stronger effect = lower value 0.994 | locus YAL030W, strain snc1, stronger effect = lower value 0.995 | locus YBL061C, strain skt5, stronger effect = lower value 0.989 | locus YBR009C, strain hhf1, stronger effect = lower value 0.997 | locus YBR021W, strain FUR4, stronger effect = lower value 0.977 | locus YBR023C, strain chs3, stronger effect = lower value 0.979 | locus YBR171W, strain sec66, stronger effect = lower value 0.996 | locus YBR229C, strain ROT2, stronger effect = lower value 1 | locus YBR231C, strain swc5, stronger effect = lower value 0.998 | locus YBR279W, strain paf1, stronger effect = lower value 0.997 | locus YCL011C, strain gbp2, stronger effect = lower value 0.995 | locus YCL016C, strain dcc1, stronger effect = lower value 0.995 | locus YCL029C, strain bik1, stronger effect = lower value 0.998 | locus YCL061C, strain MRC1, stronger effect = lower value 1 | locus YCL069W, strain vba3, stronger effect = lower value 0.97 | locus YCR088W, strain abp1, stronger effect = lower value 0.981 | locus YDL005C, strain med2, stronger effect = lower value 0.98 | locus YDL035C, strain GPR1, stronger effect = lower value 0.996 | locus YDL040C, strain nat1, stronger effect = lower value 1 | locus YDL074C, strain BRE1, stronger effect = lower value 1.01 | locus YDL101C, strain DUN1, stronger effect = lower value 0.989 | locus YDL134C, strain PPH21, stronger effect = lower value 1 | locus YDL185W, strain tfp1, stronger effect = lower value 0.997 | locus YDL192W, strain arf1, stronger effect = lower value 1.01 | locus YDR001C, strain nth1, stronger effect = lower value 0.985 | locus YDR069C, strain doa4, stronger effect = lower value 0.973 | locus YDR101C, strain arx1, stronger effect = lower value 0.98 | locus YDR137W, strain rgp1, stronger effect = lower value 0.983 | locus YDR150W, strain NUM1, stronger effect = lower value 1.02 | locus YDR159W, strain sac3, stronger effect = lower value 1.02 | locus YDR162C, strain NBP2, stronger effect = lower value 1.01 | locus YDR195W, strain ref2 1.01 | locus YDR297W, strain sur2, stronger effect = lower value 0.996 | locus YDR318W, strain mcm21, stronger effect = lower value 1 | locus YDR334W, strain swr1, stronger effect = lower value 0.984 | locus YDR335W, strain msn5, stronger effect = lower value 0.986 | locus YDR388W, stronger effect = lower value 1 | locus YDR392W, strain spt3, stronger effect = lower value 0.996 | locus YDR502C, strain sam2, stronger effect = lower value 0.994 | locus YEL003W, strain gim4, stronger effect = lower value 0.984 | locus YEL037C, strain rad23, stronger effect = lower value 0.992 | locus YEL061C, strain CIN8 (second series), stronger effect = lower value 1 | locus YEL061C, strain CIN8, stronger effect = lower value 1.02 | locus YER015W, strain faa2, stronger effect = lower value 0.979 | locus YER016W, strain bim1, stronger effect = lower value 0.988 | locus YER110C, stronger effect = lower value 1 | locus YER111C, strain swi4, stronger effect = lower value 1 | locus YER155C, strain BEM2 (second series), stronger effect = lower value 0.985 | locus YER155C, strain BEM2, stronger effect = lower value 0.999 | locus YER167W, strain BCK2, stronger effect = lower value 1 | locus YFR010W, strain ubp6, stronger effect = lower value 0.995 | locus YGL078C, strain dbp3, stronger effect = lower value 0.99 | locus YGL086W, strain mad1, stronger effect = lower value 0.993 | locus YGL167C, strain pmr1, stronger effect = lower value 0.99 | locus YGL173C, strain kem1, stronger effect = lower value 0.985 | locus YGL227W, strain vid30, stronger effect = lower value 1 | locus YGL240W, strain doc1, stronger effect = lower value 0.985 | locus YGL248W, strain PDE1, stronger effect = lower value 1 | locus YGL253W, strain hxk2, stronger effect = lower value 0.985 | locus YGR078C, strain PAC10, stronger effect = lower value 1.05 | locus YGR135W, strain pre9, stronger effect = lower value 0.999 | locus YGR252W, strain gcn5, stronger effect = lower value 0.944 | locus YHR013C, strain ard1, stronger effect = lower value 0.988 | locus YHR027C, strain rpn1, stronger effect = lower value 0.989 | locus YHR030C, strain SLT2, stronger effect = lower value 1.02 and 1.01 | locus YHR079C, strain IRE1 (second series), stronger effect = lower value 1.02 | locus YHR079C, strain IRE1, stronger effect = lower value 1.01 | locus YHR094C, strain hxt1, stronger effect = lower value 1 | locus YHR129C, strain ARP1, stronger effect = lower value 1.01 | locus YHR142W, strain chs7, stronger effect = lower value 0.982 | locus YHR200W, strain rpn10, stronger effect = lower value 0.996 | locus YIL066C, strain RNR3, stronger effect = lower value 1.01 | locus YIL073C, strain SPO22, stronger effect = lower value 1.02 | locus YIL125W, strain kgd1, stronger effect = lower value 0.987 | locus YIR030C, strain dcg1, stronger effect = lower value 1.01 | locus YJL092W, strain hpr5, stronger effect = lower value 0.986 | locus YJL095W, strain BCK1 (second series), stronger effect = lower value 0.998 | locus YJL095W, strain BCK1, stronger effect = lower value 1.02 and 1 | locus YJL115W, strain asf1, stronger effect = lower value 0.996 | locus YJL129C, strain trk1, stronger effect = lower value 0.954 | locus YJL134W, strain LCB3, stronger effect = lower value 1.01 | locus YJL154C, strain vps35, stronger effect = lower value 0.994 | locus YJL164C, strain tpk1, stronger effect = lower value 1 | locus YJL166W, strain qcr8, stronger effect = lower value 0.965 | locus YJL168C, strain set2, stronger effect = lower value 0.993 | locus YJL187C, strain SWE1 (second series), stronger effect = lower value 1
